Pf growth 48h: P. falciparum growth inhibition at 48 hours (one generation); P. falciparum luciferase growth in erythrocytes, 48 h; Potency, µM (doses to about 28.7 µM), hits mostly inhibitors; hit rate 5.9% among 310,000
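Erythrocytes infected with P. falciparum carrying an integrated firefly luciferase reporter (2% hematocrit, 0.1% parasitemia final) were exposed to compounds in RPMI 1640 with 0.5% Albumax at 37 C, 5% CO2. Growth inhibition was scored as reduced luminescence.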
SARS PLpro yeast-1: inhibitors of SARS-CoV papain-like protease in yeast. S. cerevisiae expressing SARS-CoV PLpro, growth rescue. Potency, µM (top dose mostly 32.9 µM), usual class: activators. hit rate 0.19% among 330,000. AID 485353; calls by dose curve; further: nearly all actives have a fitted effect of over 55% in size
NS1 inh: influenza NS1 inhibition. Potency, µM (doses to about 46.1 µM). AID 2326. hit rate 0.4% among 270,000; calls by dose curve; further: actives are rising curves; nearly all actives have a fitted effect of over 50% in size
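A cell-based growth assay was used: compounds that relieve NS1-induced slow growth of budding yeast raise OD600. Assay medium was yeast nitrogen base with ammonium sulphate and -URA supplement, pH 6.0, with 2% galactose.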
Shiga inhibitor: Shiga toxin inhibition; AID 2315; Vero cells, Shiga toxin protein synthesis inhibition reporter; hit rate 9.2% among 290,000; inhibition, % at 38.7 µM; in the data active means inhibition mostly above about 28%, no sharp cut-off; inactive means mostly below about 43%
CHX counter: counter-screen hit for Shiga toxin inhibitors, cycloheximide; cell reporter, cycloheximide protein synthesis inhibition counterscreen; max response, %; hit rate 12% among 300,000; AID 2314; in the data active means max response mostly above about 13%, no sharp cut-off; inactive means mostly below about 14%; further: read at 38.3 µM for the half of the compounds with a filed dose
Pf growth 96h: P. falciparum growth inhibition at 96 hours | P. falciparum luciferase reporter growth, 96 h | Potency, µM (titrated, usually from 28.7 µM), most hits filed as inhibitors | hit rate 6.9% among 320,000
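P. falciparum expressing integrated firefly luciferase grown in erythrocytes (2% hematocrit, 0.05% parasitemia final) with compounds for 96 hours at 37 C, 5% CO2. Growth inhibition read as loss of luminescence after adding luciferase detection reagent.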
SARS PLpro yeast-2: Rescues yeast growth by inhibiting SARS-CoV PLpro. shares compounds with SARS PLpro yeast-1. yeast expressing SARS-CoV PLpro, growth phenotype rescue. calls only. hit rate 19% among 1,000. AID 652038; call rule not given here
Of the large screens only hits and unclear results are named; the others gave an inactive call (follow-up assays come after a bar, where shown). The list is a sample of the results. Unless noted, the call rests on the fitted dose curve; in most records, active means well fitted inhibition curve with a large enough effect; inconclusive means small, poorly fitted or top-dose-only effect, or another doubt; inactive means no such curve, though single readings can be large or run the other way.

CC1(C)CC(=O)C(Sc2ccccc2[N+](=O)[O-])=C(O)C1	none
CCSc1ccccc1C(=O)N1CCN(c2ccccc2F)CC1	Pf growth 48h inconclusive, SARS PLpro yeast-1 inconclusive | SARS PLpro yeast-2 inactive
COc1ccccc1C(=O)NC(CCSC)C(=O)NNC(=O)c1ccccc1O (stereo not drawn)	Pf growth 48h inconclusive (no result: NS1 inh, Shiga inhibitor, CHX counter)
c1ccc(C[C@H]2CN=C(Nc3ccccc3)N2CCCC2CCCC2)cc1	Pf growth 48h inconclusive, Pf growth 96h inconclusive
O=C(Nc1ccccc1)c1cc(Cl)nc2ccccc12	SARS PLpro yeast-1 inconclusive, Pf growth 96h inconclusive
COc1ccc(S(=O)(=O)NCc2ccc(C(=O)NCCCN3CCCC(C)C3)cc2)cc1 (stereo not drawn)	none
Cc1ccsc1C1Nc2ccc3ncccc3c2C2=C1C(=O)CC(C)(C)C2 (stereo not drawn)	Pf growth 48h 1.7µM, SARS PLpro yeast-1 11µM, Pf growth 96h 1.2µM | SARS PLpro yeast-2 inactive
CN1CCN(S(=O)(=O)c2ccc(NC(=O)c3cccs3)cc2)CC1	none (no result: SARS PLpro yeast-1)
Cc1ccc2cc(C)c3nnc(SCC(=O)Nc4nc5c(s4)CCCC5)n3c2c1	none
Cc1ccc(Nc2nnc(SC(C)C(=O)Nc3c(C)n(C)n(-c4ccccc4)c3=O)s2)cc1 (stereo not drawn)	SARS PLpro yeast-1 2.8µM | SARS PLpro yeast-2 inactive
Oc1ccc2n[nH]nc2c1	SARS PLpro yeast-1 inconclusive | SARS PLpro yeast-2 inactive
Cc1ccc(Nc2ccc(S(=O)(=O)N3CCOCC3)cc2[N+](=O)[O-])c(C)c1	Pf growth 48h inconclusive
Cc1ccc(-c2nc(CN(C)Cc3ccc4nccnc4c3)c(C)o2)s1	none
O=C1NCCCC1C(=O)N/N=C/c1ccccc1 (stereo not drawn)	SARS PLpro yeast-1 inconclusive | SARS PLpro yeast-2 inactive
O=C(COC(=O)c1ccccc1[N+](=O)[O-])NC(=O)c1ccccc1	none (no result: NS1 inh, Shiga inhibitor, CHX counter)
CCN(CC)S(=O)(=O)c1cc(C(=O)OCC(=O)Nc2c(F)cccc2F)ccc1F	SARS PLpro yeast-1 inconclusive | SARS PLpro yeast-2 inactive
CN(CC1CCCO1)S(=O)(=O)c1ccc(C(=O)Nc2ccc(S(N)(=O)=O)cc2)cc1 (stereo not drawn)	SARS PLpro yeast-1 0.4µM | SARS PLpro yeast-2 inactive
O=C(c1cncs1)N1CCCC(CNS(=O)(=O)c2cccs2)C1 (stereo not drawn)	none
CCOc1cc(N2CCCC2)ccc1[N+](=O)[O-]	SARS PLpro yeast-1 inconclusive, Pf growth 96h 6.6µM | SARS PLpro yeast-2 inactive
O=C(O)[C@@H]1CCCN1Cc1ccc2c(c1)OCO2	none (no result: Pf growth 48h, SARS PLpro yeast-1, Shiga inhibitor, CHX counter, Pf growth 96h)
O=C(CSc1nnc(-c2ccccc2)n1Cc1ccccc1)NNC(=O)c1ccccc1O	SARS PLpro yeast-1 5µM | SARS PLpro yeast-2 inactive
O=C(COC(=O)c1ccc(Cl)cc1Cl)Nc1cccc(S(=O)(=O)NC2=NCCC2)c1	none (no result: NS1 inh, Shiga inhibitor, CHX counter)
C/C(=N\NC(N)=S)C1(C)CCCCC1	Pf growth 48h inconclusive, SARS PLpro yeast-1 18µM, Pf growth 96h inconclusive | SARS PLpro yeast-2 active
Cc1cccc(CSc2[nH]c(=O)ncc2C)c1	none
O=C(CSc1nnc(-c2ccccc2O)n1Cc1ccccc1)NNC(=O)c1ccccc1O	SARS PLpro yeast-1 6.3µM | SARS PLpro yeast-2 active
C/C(=N\Nc1cc(Cl)nc(C)n1)c1ccc(Cl)c(Cl)c1	Pf growth 48h inconclusive
Cc1ccc2cccnc2c1N	SARS PLpro yeast-1 inconclusive (no result: NS1 inh) | SARS PLpro yeast-2 inactive
COc1ccccc1OCCNC(=O)Nc1ccc(Br)cc1	none
COc1cc(C(=O)NC2CCN(Cc3nnnn3Cc3cccs3)CC2)cc(OC)c1OC	SARS PLpro yeast-1 4µM (no result: Pf growth 48h, Pf growth 96h) | SARS PLpro yeast-2 inactive
CC1(C)Cc2c(C#N)c(NCc3ccco3)nc(-c3ccco3)c2CO1	SARS PLpro yeast-1 inconclusive (no result: Pf growth 96h) | SARS PLpro yeast-2 inactive
COc1cc(NC(=S)NCc2ccc(S(N)(=O)=O)cc2)c(OC)cc1Cl	SARS PLpro yeast-1 inconclusive, Pf growth 96h inconclusive | SARS PLpro yeast-2 inactive
Cc1ccc(C(=O)CSc2nnc(COc3ccc(C#N)cc3)n2-c2ccccc2)cc1	Pf growth 96h inconclusive
Cc1ccc(/C(N)=N/OC(=O)C(C)c2ccc([N+](=O)[O-])cc2)cc1 (stereo not drawn)	none
O=C(CSc1nc(O)c(C2CCCCC2)c(=O)[nH]1)Nc1ccc(Cl)cc1	none (no result: SARS PLpro yeast-1)
